From PubChem BioAssay (NCATS) come the findings set out here.

Structures are written as SMILES. Results filed as inconclusive are left out. Where a call stands in place of a potency, no number is given. A number with no mark means an inactive call. The source made the active and inactive calls. Calls come from the whole dose curve; as a rule, active = well fitted inhibition curve with a large enough effect; inconclusive = small, poorly fitted or top-dose-only effect; inactive = flat fitted curve, though single readings scatter. *1 amine or outer side, *2 acyl side, *3 side chain or, on linkers, in order; H or OH if unused. Bridge positions count the residues as written; N and C are the ends. Where a SMILES comes first, the peptide text is derived from it. Square brackets hold non-standard residues; d marks the D form. Bridges are numbered along the chain shown (N, C = ends). Peptide text beside a SMILES is read from it. [ ]: non-standard residue; d: D form. The star is where a group is joined. ξ: configuration not given here. X11 = NC1=N[C@@H](O)C[C@H]([C@H](N[*:1])C(=O)[*:2])N1; d(hArg(Et2)) = CCN=C(NCC)NCCCC[C@@H](N)C(=O)O; hArg(Et2) = CCN=C(NCC)NCCCC[C@H](N)C(=O)O; Phe(4-Cl) = N[C@@H](Cc1ccc(Cl)cc1)C(=O)O; ΔAla(Z-3-ureido) = NC(=O)N/C=C(\N)C(=O)O; ξ2Nal = NC(Cc1ccc2ccccc2c1)C(=O)O; 3Pal = N[C@@H](Cc1cccnc1)C(=O)O; β3hOrn = NCCC[C@H](N)CC(=O)*; Orn = NCCC[CH](N)C(=O)O; Dap = NC[C@H](N)C(=O)O; ξP = O=C(O)C1CCCN1; Mpa = O=C(O)CCS
Potency is the fitted concentration of half-maximal effect.

Sequence of Glutathione peroxidase 1 (Homo sapiens) (P07203 whole entry, looked up): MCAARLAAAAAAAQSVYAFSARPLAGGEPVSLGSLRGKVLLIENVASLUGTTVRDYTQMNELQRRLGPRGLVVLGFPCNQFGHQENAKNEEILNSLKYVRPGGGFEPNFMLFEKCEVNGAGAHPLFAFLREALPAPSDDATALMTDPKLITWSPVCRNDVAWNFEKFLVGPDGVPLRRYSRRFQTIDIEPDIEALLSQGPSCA

This test addresses Glutathione peroxidase 1 (Homo sapiens) (UniProt P07203). The experiment in a line: Primary qHTS Assay for Inhibitors of Recombinant Selenoprotein Glutathione Peroxidase 1 (GPX1) (AID 1845191). Note: nearly all actives have a fitted effect of over 65% in size. The following applies: recombinant GPX1, GR-coupled NADPH fluorescence, 15 min; series mostly up to 48.8 µM. The gist of the method:
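GPX1 10 nM, GR 100 nM, GSH 1 mM, NADPH 0.5 mM, CHP 0.5 mM (final). 30-min cpd preincubation, RT. Ex340/Em450 read t=0, t=15 min.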
For the compound `OC[C@H]1O[C@H](O[C@H]2[C@H](O)[C@@H](O)[C@H](O)O[C@@H]2CO)[C@H](O)[C@@H](O)[C@@H]1O`, the Potency result is “inactive”. Still for that read-out and setting: the result for `CCOc1ccc(CC2NC(=O)CCSSCC(C(=O)N3CCCC3C(=O)NC(CCCN)C(=O)NCC(N)=O)NC(=O)C(CC(N)=O)NC(=O)C(C(C)O)NC(=O)C(C(C)CC)NC2=O)cc1` (centres undefined) ([Mpa]Y(Et)ITNCP[Orn]G-NH2; disulfide 1-6; configuration not given here) reads “inactive”. On the same count and under the same terms, next, `Oc1c(Br)cc(Br)cc1CNC1CCC(O)CC1` (centres undefined): “inactive”; `CC(=O)OC[C@H]1O[C@@H](n2cnc(N)nc2=O)[C@H](OC(C)=O)[C@@H]1OC(C)=O`: “inactive”. For the compound `CC(C)(C)NCC(O)COc1ccccc1C#N` (centres undefined), the Potency result was “inactive”. On to `CCN1CCN(C2(C(=O)NCCc3ccccc3)Cc3ccccc3C2)CC1`, for which the Potency result is “inactive”. On the same count and under the same terms, next, `CNc1ncc(-c2ccc3c(=O)c(C(=O)O)cn(C4CC4)c3c2C)cc1C`: “inactive”; `C[C@@H]1[C@H](C)CC[C@]2(C(=O)O[C@@H]3O[C@@H](CO[C@@H]4O[C@@H](CO)[C@@H](O[C@@H]5O[C@@H](C)[C@@H](O)[C@@H](O)[C@H]5O)[C@@H](O)[C@H]4O)[C@@H](O)[C@@H](O)[C@H]3O)CC[C@]3(C)C(=CC[C@H]4[C@@]5(C)C[C@@H](O)[C@@H](O)[C@](C)(CO)[C@@H]5CC[C@@]43C)[C@H]12`: “inactive”; `CCCCCCCCCCCCCCCC(=O)OCC=C(C)C=CC=C(C)C=CC1=C(C)CCCC1(C)C`: “inactive”. Still for that read-out and setting: next, `NNCCc1ccc(NC(=O)CCCc2ccccc2)cc1`: “inactive”; `COc1ccc(-c2cc(-c3ccc4c(c3)NC(=O)CO4)nc3c2COc2ccc(C)cc2-3)cc1`: “inactive”; `CCNC(=NCCCC[C@H](NC(=O)[C@H](CC(C)C)NC(=O)[C@@H](CCCCN=C(NCC)NCC)NC(=O)[C@@H](Cc1ccc(O)cc1)NC(=O)[C@@H](CO)NC(=O)[C@H](Cc1cccnc1)NC(=O)[C@H](Cc1ccc(Cl)cc1)NC(=O)C(Cc1ccc2ccccc2c1)NC(C)=O)C(=O)N1CCCC1C(=O)N[C@H](C)C(N)=O)NCC` (some centres undefined) (Ac-[ξ2Nal][Phe(4-Cl)][3Pal][dS][dY][d(hArg(Et2))]L[hArg(Et2)][ξP][dA]-NH2): “inactive”.

With `O=C1NC(Nc2ccccc2)=N/C1=C\c1ccc2c(c1)OCO2`, the Potency entry is “inactive”. Still for that read-out and setting: next, `O=C(O)C1CCc2cc(C3CCCCC3)c(Cl)cc21` (centres undefined): “inactive”. Same read-out and setting: the result for `CC(C)N(CCCCOCC(=O)O)c1cnc(-c2ccccc2)c(-c2ccccc2)n1` reads “inactive”; that for `CC1(C)C[C@H]1C(=O)N/C(=C\CCCCSC[C@@H](N)C(=O)O)C(=O)O`, “inactive”; that for `C=C1/C(=C/C=C2\CCC[C@]3(C)[C@@H]([C@H](C)CC[C@@H](O)C(C)C)CC[C@@H]23)C[C@@H](O)C[C@@H]1O`, “inactive”. Same read-out and setting: the result for `CCn1cc(-c2cccc(C(F)(F)F)c2)c2sc(C(N)=NC3CCS(=O)(=O)CC3)cc2c1=O` reads 20.2 µM (active); that for `COc1ccc(-c2nn3c(-c4ccco4)nnc3s2)cc1OC`, “inactive”. Regarding `CCC(=O)O[C@]1(C(=O)COC(C)=O)CC[C@H]2[C@@H]3CCC4=CC(=O)CC[C@]4(C)[C@H]3[C@@H](O)C[C@@]21C`, the Potency result was “inactive”.

On to `C[C@]12C=CC(=O)C=C1CC[C@@H]1[C@@H]2[C@@H](O)C[C@@]2(C)[C@H]1CC[C@]2(O)C(=O)COC(=O)c1cccc(S(=O)(=O)O)c1`, for which the Potency entry is “inactive”.

Turning to `Cc1cccc(N2C(=O)N(Cc3ccc(C(C)(C)C)cc3)c3ccccc3S2(=O)=O)c1`, the Potency result is “inactive”. On to `NS(=O)(=O)c1ccc(-n2nc(C(F)(F)F)cc2-c2ccc(F)cc2)cc1`, for which the Potency result is “inactive”. On the same count and under the same terms, next, `Cc1cc(C)n(CCc2nc3c4ccccc4nc(N4CCN(c5cccc(C)c5C)CC4)n3n2)n1`: “inactive”. The same measure, in the same setting: the result for `CO[C@H]1O[C@@H]2O[C@@]3(C)CC[C@H]4[C@H](C)CC[C@@H]([C@@H]1C)[C@@]24OO3` reads “inactive”.

For the compound `NCc1ccc(Oc2ccccc2)cc1`, the Potency entry is “inactive”.

With `CCN1CCN(C(c2ccc(C)cc2)c2sc3nc(-c4ccco4)nn3c2O)CC1` (centres undefined), the Potency result is “inactive”. As to `NCCC[C@H](N)CC(=O)N[C@H]1CNC(=O)[C@H]([C@H]2C[C@H](O)N=C(N)N2)NC(=O)/C(=C/NC(N)=O)NC(=O)[C@H](CO)NC(=O)[C@H](CO)NC1=O` (β3hOrn-[Dap]SS[ΔAla(Z-3-ureido)][X11]; lactam 1-C), the Potency entry is “inactive”.

As to `CCCCC(CC)COc1ccc(-c2nc(-c3ccc(OC)cc3)nc(-c3ccc(OCC(CC)CCCC)cc3O)n2)c(O)c1` (centres undefined), the activity, negative = inhibition was -11% [at 4.49 µM].
